Results on 7 sequences are retold here after the supplement of paper PMC6555819.

What all share (assay): PBM binding z-score (relative to random genomic background probes); higher = stronger binding; sequences stand for … in GC…GCGATTGACAGCGTAGAATGAAGG
The subject of test [1] is RARb homodimer (NR concentration 270 nM). The method in brief:
(§1)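 Ligand-free nuclear receptor dimers were bound for 1 h to custom Agilent 4×180K protein-binding microarrays. Detection used antibodies against each partner (one per run). Binding z-scores rest on regression-normalized fluorescence, with random background probes as the reference.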

In test [2] the test system is RARg:RXRa (NR concentration 270 nM, RXRa partner concentration 90 nM). In a few lines:
as §1

Test [3] deals with RARg homodimer (NR concentration 270 nM). The method in brief: as §1
For test [4], the system named is RXRa DBDmut IVT, anti-RXR (DBD mutation: RXRa K156A/R161A, NR concentration 90 nM). In a few lines:
as §1

The subject of test [5] is RXRa homodimer (NR concentration 180 nM). The method in brief: as §1
Test [6] deals with THRa:RXRa (NR concentration 90 nM, RXRa partner concentration 90 nM). The method in brief:
as §1

Test [7] relates to THRa homodimer (NR concentration 90 nM). The method in brief:
as §1

In test [8] the test system is VDR homodimer (NR concentration 270 nM). The method in brief:
as §1

Turning to ATCGGAAGGTCGTGAGGTGAGTATACAGAAAGGC, the PBM binding z-score in test [1] is 2.27; in test [2], 3.03; in test [3], 2.55; in test [4] it was 0.762; in test [5] it was 3.05; in test [6] it was 2.83. Moreover, the PBM binding z-score in test [7] turned out to be 1.76; in test [8], 1.04.
As to CGTTCAAGGTCAATGCTAGGTCAGTGAAAGCATT, the PBM binding z-score in test [1] came out at 4.78; in test [2] it was 7.74; in test [3] it was 7.18; in test [4], 4.09; in test [5], 5.88; in test [6], 4.72. The values for the PBM binding z-score in test [7] and in test [8] were 3.33 and 3.44, respectively.
With CCGAGTAGGTTATGGGGCATCCAGGCAACGGTGA, the PBM binding z-score is 0.911 in test [1]; 0.651 in test [2]; 0.586 in test [3]; -0.816 in test [4]; 0.858 in test [5]; 0.523 in test [6]. Moreover, the PBM binding z-score in test [7] is 0.159; in test [8] it was -0.188.
Regarding ATCTCTAGGTAAAGTTCAGTGAAAGATCGATAGA, the PBM binding z-score in test [1] came out at 2.65; in test [2], 2.18; in test [3] it was 2.77; in test [4], 1.72; in test [5], 1.42; in test [6], 1.24. Moreover, the PBM binding z-score in test [7] was found to be 0.317; in test [8], 2.53.
In the case of GGAACGAGGGCTAAGTTGATAGCATCTGTCGACG, the PBM binding z-score is -0.586 in test [1]; -0.0723 in test [2]; 0.11 in test [3]; 0.186 in test [4]; -0.114 in test [5]; -0.638 in test [6]. The values for the PBM binding z-score in test [7] and in test [8] were -0.828 and -0.365, respectively.
Regarding TCATATAGGTAAATGCAAGGTGAAAGTCCGATCT, the PBM binding z-score in test [1] worked out at 1.3; in test [2] it was 1.09; in test [3] it was 0.776; in test [4] it was 1.93; in test [5], 1.36; in test [6], 2.64. The PBM binding z-score in test [7] was found to be 1.5; in test [8], 0.698.
CCTTACGGGTCACTGACAGGTTATCGCATTTGGA: the PBM binding z-score in test [1] was determined as 3.3; in test [2], 5.91; in test [3], 4.66; in test [4], 1.9; in test [5], 5.05; in test [6], 3.02. The values for the PBM binding z-score in test [7] and in test [8] were 0.17 and 0.982, respectively.
